Source: PubChem BioAssay (Tox21)
Inconclusive results are not listed. The source made the active and inactive calls. The call rests on the fitted dose curve; in most records, active means well fitted curve in the direction sought with a large enough effect in the repeat runs; inconclusive means weak or mixed curves; inactive means no such curve, though single readings can be large; an effect the other way counts as inactive or inconclusive.

How the values were obtained:
[1] = qHTS assay for identifying genotoxic compounds that show differential cytotoxicity against isogenic chicken DT40 cell lines with known DNA damage response pathways - wild type cell line (AID 743012); further: nearly all actives have a fitted effect of over 60% in size
Method in brief: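 Endpoint: CellTiter-Glo luminescence, 30 min RT. Cells: wild type DT40, 300/well. Exposure: compounds in DMSO, 40 h, 37 C/5% CO2, after ~0.5 h pre-incubation.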

[2] = qHTS assay for identifying genotoxic compounds that show differential cytotoxicity against isogenic chicken DT40 cell lines with known DNA damage response pathways - Rev3 mutant cell line (AID 743014); further: nearly all actives have a fitted effect of over 55% in size
[3] = qHTS assay for identifying genotoxic compounds that show differential cytotoxicity against isogenic chicken DT40 cell lines with known DNA damage response pathways - Rad54/Ku70 mutant cell line (AID 743015); further: nearly all actives have a fitted effect of over 60% in size

Measured: Potency
Potency means the concentration at half of the fitted maximal effect.

COC(=O)[C@]12CCC(C)(C)C[C@H]1[C@H]1C(=O)C=C3[C@@]4(C)C=C(C#N)C(=O)C(C)(C)[C@@H]4CC[C@@]3(C)[C@]1(C)CC2
active: [1] 596 nM | [2] 841 nM | [3] 596 nM
